# Laboratory results published in the supplement of paper PMC12282887.
# ± gives the standard deviation of the averaged measurements.
# Key:
# Assay in all cases: promoter activity interaction Z-score (Lux/OD deviation from empty-vector control); higher = stronger promoter induction by the compound
# [1] = system: E. coli BW25113 acrABp lux reporter
# Outline: (§1)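 Reporter strains of E. coli BW25113 grew at 37°C in 40 µl LB Lennox in 384-well plates. Readings of OD600 and luminescence were taken every 30 min over 12 h, integrated over 0–8 h (wild type) or 1–9 h (deletion strains), and wells below 10% of the median growth value were excluded. Scores are Z-transformed residuals of growth-normalised luminescence from a fit against a control.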
# [2] = system: E. coli BW25113 marRABp lux reporter
# Outline: as §1
# [3] = system: E. coli BW25113 micFp lux reporter
# Outline: as §1
# [4] = system: E. coli BW25113 ompFp lux reporter
# Outline: as §1
# [5] = system: E. coli BW25113 robp lux reporter
# Outline: as §1
# [6] = system: E. coli BW25113 soxSp lux reporter
# Outline: as §1
# [7] = system: E. coli BW25113 tolCp lux reporter
# Outline: as §1
# [8] = 0.13 µg/ml, genetic background: wild type
# [9] = 0.13 µg/ml, genetic background: ΔmarA
# [10] = 0.13 µg/ml, genetic background: Δrob
# [11] = 0.13 µg/ml, genetic background: ΔsoxS
# [12] = 0.26 µg/ml, genetic background: wild type
# [13] = 0.26 µg/ml, genetic background: ΔmarA
# [14] = 0.26 µg/ml, genetic background: Δrob
# [15] = 0.26 µg/ml, genetic background: ΔsoxS
# [16] = 0.52 µg/ml, genetic background: wild type
# [17] = 0.52 µg/ml, genetic background: ΔmarA
# [18] = 0.52 µg/ml, genetic background: Δrob
# [19] = 0.52 µg/ml, genetic background: ΔsoxS
smiles,measurement,setting,value
CNC(C)C1CCC(N)C(OC2C(N)CC(N)C(OC3OCC(C)(O)C(NC)C3O)C2O)O1 (centres undefined) [Gentamicin],promoter activity interaction Z-score,[1]; [8],-0.258 ± 0.098
same,promoter activity interaction Z-score,[1]; [9],0.731 ± 0.32
same,promoter activity interaction Z-score,[1]; [10],0.126 ± 0.055
same,promoter activity interaction Z-score,[1]; [11],0.158 ± 0.14
same,promoter activity interaction Z-score,[1]; [12],-0.117 ± 0.18
same,promoter activity interaction Z-score,[1]; [13],0.35 ± 0.15
same,promoter activity interaction Z-score,[1]; [14],0.483 ± 0.18
same,promoter activity interaction Z-score,[1]; [15],0.0843 ± 0.06
same,promoter activity interaction Z-score,[1]; [16],0.311 ± 0.023
same,promoter activity interaction Z-score,[1]; [17],0.396 ± 0.21
same,promoter activity interaction Z-score,[1]; [18],0.801 ± 0.45
same,promoter activity interaction Z-score,[1]; [19],0.744 ± 0.39
same,promoter activity interaction Z-score,[2]; [8],-0.229 ± 0.24
same,promoter activity interaction Z-score,[2]; [9],-0.193 ± 0.19
same,promoter activity interaction Z-score,[2]; [10],-0.0111 ± 0.062
same,promoter activity interaction Z-score,[2]; [11],0.027 ± 0.11
same,promoter activity interaction Z-score,[2]; [12],-0.22 ± 0.026
same,promoter activity interaction Z-score,[2]; [13],-0.108 ± 0.19
same,promoter activity interaction Z-score,[2]; [14],-0.0765 ± 0.087
same,promoter activity interaction Z-score,[2]; [15],0.17 ± 0.086
same,promoter activity interaction Z-score,[2]; [16],0.575 ± 0.65
same,promoter activity interaction Z-score,[2]; [17],0.543 ± 0.31
same,promoter activity interaction Z-score,[2]; [18],0.678 ± 1
same,promoter activity interaction Z-score,[2]; [19],0.166
same,promoter activity interaction Z-score,[3]; [8],-0.256 ± 0.0079
same,promoter activity interaction Z-score,[3]; [9],-0.00364 ± 0.024
same,promoter activity interaction Z-score,[3]; [10],-0.0412 ± 0.1
same,promoter activity interaction Z-score,[3]; [11],0.232 ± 0.23
same,promoter activity interaction Z-score,[3]; [12],-0.302 ± 0.26
same,promoter activity interaction Z-score,[3]; [13],0.035 ± 0.072
same,promoter activity interaction Z-score,[3]; [14],0.115 ± 0.15
same,promoter activity interaction Z-score,[3]; [15],0.509 ± 0.23
same,promoter activity interaction Z-score,[3]; [16],-0.614 ± 0.016
same,promoter activity interaction Z-score,[3]; [17],0.0535 ± 0.039
same,promoter activity interaction Z-score,[3]; [18],0.114 ± 0.013
same,promoter activity interaction Z-score,[3]; [19],0.235 ± 0.36
same,promoter activity interaction Z-score,[4]; [8],-0.504 ± 0.27
same,promoter activity interaction Z-score,[4]; [9],-0.192 ± 0.27
same,promoter activity interaction Z-score,[4]; [10],0.285 ± 0.14
same,promoter activity interaction Z-score,[4]; [11],0.28 ± 0.15
same,promoter activity interaction Z-score,[4]; [12],-1.09 ± 0.052
same,promoter activity interaction Z-score,[4]; [13],-0.0939 ± 0.49
same,promoter activity interaction Z-score,[4]; [14],-0.00259 ± 0.23
same,promoter activity interaction Z-score,[4]; [15],0.504 ± 0.56
same,promoter activity interaction Z-score,[4]; [16],-0.826
same,promoter activity interaction Z-score,[4]; [17],-0.127 ± 0.14
same,promoter activity interaction Z-score,[4]; [18],-0.414
same,promoter activity interaction Z-score,[4]; [19],0.191 ± 0.32
same,promoter activity interaction Z-score,[5]; [8],-0.805 ± 0.067
same,promoter activity interaction Z-score,[5]; [9],-0.513 ± 0.77
same,promoter activity interaction Z-score,[5]; [10],0.0663 ± 0.25
same,promoter activity interaction Z-score,[5]; [11],-0.014 ± 0.43
same,promoter activity interaction Z-score,[5]; [12],-0.862 ± 1.1
same,promoter activity interaction Z-score,[5]; [13],0.245 ± 0.6
same,promoter activity interaction Z-score,[5]; [14],-0.248 ± 0.75
same,promoter activity interaction Z-score,[5]; [15],0.869 ± 0.64
same,promoter activity interaction Z-score,[5]; [16],-1.31 ± 0.28
same,promoter activity interaction Z-score,[5]; [17],-0.148 ± 0.081
same,promoter activity interaction Z-score,[5]; [18],-1.14 ± 0.47
same,promoter activity interaction Z-score,[5]; [19],-0.192 ± 0.46
same,promoter activity interaction Z-score,[6]; [8],-0.176 ± 0.037
same,promoter activity interaction Z-score,[6]; [9],0.0574 ± 0.0087
same,promoter activity interaction Z-score,[6]; [10],0.128 ± 0.056
same,promoter activity interaction Z-score,[6]; [11],0.247 ± 0.13
same,promoter activity interaction Z-score,[6]; [12],-0.318 ± 0.11
same,promoter activity interaction Z-score,[6]; [13],-0.0384 ± 0.093
same,promoter activity interaction Z-score,[6]; [14],0.0805 ± 0.022
same,promoter activity interaction Z-score,[6]; [15],0.308 ± 0.14
same,promoter activity interaction Z-score,[6]; [16],-0.16 ± 0.27
same,promoter activity interaction Z-score,[6]; [17],-0.404 ± 0.039
same,promoter activity interaction Z-score,[6]; [18],-0.462 ± 0.067
same,promoter activity interaction Z-score,[6]; [19],0.162 ± 0.49
same,promoter activity interaction Z-score,[7]; [8],-0.827 ± 0.069
same,promoter activity interaction Z-score,[7]; [9],0.61 ± 0.68
same,promoter activity interaction Z-score,[7]; [10],-0.223 ± 0.083
same,promoter activity interaction Z-score,[7]; [11],0.974 ± 0.11
same,promoter activity interaction Z-score,[7]; [12],-0.519 ± 0.51
same,promoter activity interaction Z-score,[7]; [13],0.897 ± 0.19
same,promoter activity interaction Z-score,[7]; [14],0.252 ± 0.61
same,promoter activity interaction Z-score,[7]; [15],0.0714 ± 0.32
same,promoter activity interaction Z-score,[7]; [16],-0.626 ± 0.67
same,promoter activity interaction Z-score,[7]; [17],-0.251 ± 0.16
same,promoter activity interaction Z-score,[7]; [18],-0.791 ± 0.011
same,promoter activity interaction Z-score,[7]; [19],0.133 ± 0.12
